# Measured values from PMC4552634, “A New Set of Chemical Starting Points with Plasmodium falciparum Transmission-Blocking Potential for Antimalarial Drug Discovery” (PLoS ONE, 2015).
# Screen size: about 13,000 compounds; about 3,200 (25%) showed an effect of 50% or more. The list shows a part of the results.
# Test system: P. falciparum stage V gametocytes
# Design: BacTiter-Glo ATP luminescence viability of purified stage V gametocytes in 384-well plates, per cent inhibition versus DMSO
# Settings: 48 h, 5 µM; inhibitor
row,Compound,% Inhibition
1,CC(C)(C)CCN1CCC(CNC(=O)c2cc(-c3cccc(C(F)(F)F)c3)cs2)C1 (stereo not drawn) [TCMDC-134425],78.38%
2,CCc1nonc1NC(=O)c1oc2c(C)c(C)ccc2c1C [TCMDC-123827],4.304%
3,COc1ccc(NC(=O)[C@H](Cc2ccccc2)Nc2cc(C)nc(NCCc3ccccc3OC)n2)cc1 [TCMDC-134801],16.26%
4,Cc1cccc(CCNC(=O)c2cc(Br)cc(N3CCN(c4ccncc4)CC3)c2)c1 [TCMDC-135149],-71.81%
5,Cc1nc(N=C(N)N)nc2ccc(C(C)(C)C)cc12 [TCMDC-137936],-23.7%
6,Cc1cccc2[nH]c(-c3cccc(-c4cccc(NC(=O)c5cn(C)c(=O)n5C)c4)c3)nc12 [TCMDC-137137],-10.73%
7,CS(=O)(=O)NCCCNCc1cccc(-c2cccc(-c3nc4cc(C(F)(F)F)ccc4[nH]3)c2)c1.O=C(O)C(F)(F)F [TCMDC-133086],-10.1%
8,CCC(=O)N1CCc2cc(Br)cc(S(=O)(=O)N3CC(C)CC(C)C3)c21 (stereo not drawn) [TCMDC-123873],-4.792%
9,COc1c(C2CCN(CCCCNC(=O)c3ccc(-c4ccc(Cl)cc4)c(O)c3)CC2)ccc2c1CCCC2 [TCMDC-134282],111.5%
10,CCOc1cc(C)c(C2CCN(CCCCNC(=O)c3ccc(NC(=O)c4ccc(Cl)cc4)cc3)CC2)cc1C [TCMDC-138282],41.56%
11,COc1cc(NC(=O)c2ccc3c(=O)n(Cc4ccccc4)c(=S)[nH]c3c2)cc(OC)c1OC [TCMDC-123804],26.78%
12,Cc1cnc(C(=O)Nc2ccc3c(c2)CCCN(Cc2c[nH]c4cnccc24)C3)cn1 [TCMDC-134846],9.147%
13,CC1(C)[C@H]2CC[C@@H](CNc3nc(NCCc4cnc[nH]4)nc(Nc4ccc5c(c4)OCO5)n3)[C@@H]1C2 [TCMDC-139738],-17.51%
14,CCCN(Cc1nnc(-c2ccco2)o1)C(=O)C1CCCN(C(=O)c2ccc(Cl)cc2)C1 (stereo not drawn) [TCMDC-125334],-4.25%
15,N#Cc1ccc(-c2ccc(C(=O)NCCCCN3CCC(c4ccncc4)CC3)cc2)cc1 [TCMDC-135811],-0.7108%
16,Cc1[nH]c(C)c(-c2ccc(OCc3cc(F)cc(F)c3)nc2)c(=O)c1Br [TCMDC-135683],58.89%
17,FC(F)(F)c1ccc(/C=C/c2cncnc2Nc2ccc3nc(Cc4ccccc4)[nH]c3c2)cc1 [TCMDC-138660],-4.612%
18,CCN(c1ccc(O)c(CN2CCCCC2)c1)c1ccc([N+](=O)[O-])cn1 [TCMDC-138001],10.77%
19,O=C(Nc1ccc(Cl)cc1)Nc1ccc(-c2ccc(-c3nc4ccccc4[nH]3)cc2)cc1 [TCMDC-133181],-19.19%
20,CCCCN1CCCN(Cc2cccc(NC(=O)c3ccc(-c4ccccc4)cc3)c2)CC1 [TCMDC-141844],-70.1%
21,Cc1c[nH]c2cc(/C=C/C(=O)NC3CCC(CCN4CCc5ccc(C#N)cc5CC4)CC3)ccc12 (stereo not drawn) [TCMDC-139663],21.27%
22,CCNc1cc(C(=O)N[C@@H](Cc2ccccc2)[C@H](O)CN[C@@H](C)c2ccccc2)cc(N2CCCC2=O)c1 [TCMDC-138823],8.317%
23,CC(=O)c1cc(N2CCCC2)ccc1N [TCMDC-125017],-63.54%

row,Compound,% Inhibition
1,CC(C)CCn1c(Sc2ccc(C#N)c([N+](=O)[O-])c2)nnc1-c1ccccc1Cl [TCMDC-135615],17.65%
2,CCCCCCCCc1c(C)[nH]c(C)c(C#N)c1=O [TCMDC-137431],44.76%
3,CC(C)C[C@@H](C(=O)N[C@@H](CCCCNC(=O)OCc1ccccc1)C(=O)Nc1nccs1)[C@H](C)N(O)C=O [TCMDC-137184],-15.37%
4,CCc1ccc(NC(=O)C=NNC(=N)N)cc1 [TCMDC-137521],-23.47%
5,COc1ccc(C2C(C(=O)Nc3cc(Cl)c(OC)cc3OC)c3ccccc3C(=O)N2C)cc1 (stereo not drawn) [TCMDC-123596],80.19%
6,Cn1nccc1C(=O)NCCNCc1cccc(-c2cccc(-c3nc4cc(C(F)(F)F)ccc4[nH]3)c2)c1.O=C(O)C(F)(F)F [TCMDC-133008],12.04%
7,Cc1cccc2[nH]c(-c3cccc(-c4ccc(NC(=O)Nc5ccsc5)cc4)c3)nc12 [TCMDC-133211],22.09%
8,Cc1cc(Nc2ccncc2)n2nc(C)c(-c3ccccc3Cl)c2n1 [TCMDC-124918],99.62%
9,CN1CCCC1CCOc1ccc2c(c1)N(C(=O)Nc1cc(Br)cc(C(F)(F)F)c1)CC2 (stereo not drawn) [TCMDC-140247],47.25%
10,O=C(Nc1ccc(-c2nc3ccc(NC(=O)c4ccc(Br)cc4)cc3[nH]2)cc1)c1ccc(Br)cc1 [TCMDC-124212],-13.35%
11,Oc1cccc(Nc2ccnc3cc(-c4cc5ccccc5o4)ccc23)c1 [TCMDC-138287],-55.42%
12,Oc1ccc2[nH]c(-c3ccc(OC(F)(F)F)cc3)nc2c1CNC1CCCC1 [TCMDC-136530],-82.26%
13,CN1CCN(Cc2ccc(-c3cc4c(Nc5ccc(OCc6cccc(F)c6)c(Cl)c5)ncnc4s3)[nH]2)CC1 [TCMDC-135458],-90.63%
14,CNS(=O)(=O)c1ccc(NC(=O)c2cc(-c3cccnc3)nc3ccc(Br)cc23)cc1 [TCMDC-125216],-3.498%
15,CCN(CC)C(=NC(=N)Nc1ccc(Cl)cc1)NCCCCCCCCNC(=NC(=N)Nc1ccc(Cl)cc1)N(CC)CC [TCMDC-131812],116.8%
16,FC(F)(F)c1cccc(CNCCCCCNCc2ccc(Cl)cc2)c1 [TCMDC-140403],31.4%
17,O=C(Nc1ccc(Oc2cccnc2)cc1)C1CCN(Cc2cc(Cl)ccc2O)CC1 [TCMDC-124640],-32.1%
18,CO/C(=C\C=C\c1cc2cc(Cl)c(Cl)cc2[nH]1)C(=O)NCCCN1CCCC[C@@H]1C [TCMDC-139059],70.67%
19,CCCCCC(C)C(C)c1cc(O)c2c(c1)OC(C)(C)CC2c1cc[n+]([O-])cc1 (stereo not drawn) [TCMDC-131347],15.63%
20,Cc1ccc(C(=O)Nc2cccc(CN3CCCN(Cc4ccc(O)cc4)CC3)c2)s1 [TCMDC-141858],30.58%
21,COc1ccc(-c2nc3c(N)nc(N)nc3nc2C(C)C)cc1 [TCMDC-132109],-10.94%
22,Nc1nccc2ccc(OC3CCCCC3)cc12 [TCMDC-136543],27.41%
23,CC(C)(C)NS(=O)(=O)c1cc(C(=O)N2CCC(CCN3CCC(C(=O)c4ccc(F)cc4)CC3)(c3cccc(F)c3)CC2)c(Cl)cc1F [TCMDC-135885],79.72%

row,Compound,% Inhibition
1,Cc1[nH]c(C)c(-c2ccc(OCc3cc(C(F)(F)F)cc(C(F)(F)F)c3)nc2)c(=O)c1Cl [TCMDC-135814],52.24%
2,CCn1c(CN2CCN(Cc3ccccc3)CC2)nc2cc(NC(=O)c3cccs3)ccc21 [TCMDC-125164],1.939%
3,C#CCNCc1ccc(-c2ccc(-c3nc4cc(C(F)(F)F)ccc4[nH]3)s2)cc1.O=C(O)C(F)(F)F [TCMDC-132805],-48.9%
4,Cc1cccc(Cn2ccc3c(N)nc(N)nc32)c1 [TCMDC-137327],54.63%
5,COc1cccc(NC(=O)NC2CCN(c3ccnc(Nc4cc(OC)c(OC)c(OC)c4)n3)C2)c1 (stereo not drawn) [TCMDC-133627],-76.2%
6,Cc1cc2nc(-c3ccc(/C=C/C(=O)NCc4ccc(Cl)c(Cl)c4)cc3)[nH]c2cc1C [TCMDC-140437],1.168%
7,Cc1ccc(O)cc1Nc1ccnc2cc(-c3ccccc3)ccc12 [TCMDC-138295],-25.3%
8,CC(=O)Nc1ccc(CN(Cc2ccc(C)cc2)Cc2cccc(Oc3ccccc3)c2)cc1 [TCMDC-140147],4.246%
9,CC(Nc1ccnc2cc(Cl)ccc12)c1ccc(S(N)(=O)=O)cc1 (stereo not drawn) [TCMDC-125107],16.92%
10,CC(C)C[C@@H](/C=N/N1CC(=O)NC1=O)NC(=O)[C@H](CC(C)C)NC(=O)c1ccc(OCCN2CCOCC2)cc1 [TCMDC-136200],6.414%
11,COc1ccc(-c2c(C(F)(F)F)nn(C)c2NC(=O)Nc2ccc(F)cc2F)cc1 [TCMDC-123775],71.46%
12,CCC(=O)c1c(C)n(-c2ncnc3c2nc(C)n3-c2ccc(C)cc2C)c2ccccc12 [TCMDC-136513],51.77%
13,Cc1cccc2nc(-c3cccc(-c4cccc(C(=O)NCc5nccn5C)c4)c3)[nH]c12 [TCMDC-132355],-47.29%
14,Nc1nccc2ccc(-c3cccc4ncccc34)cc12 [TCMDC-133424],95.32%
15,O=C(COc1ccccc1)N(Cc1ccc(-c2ccc(CNC3Cc4ccccc4C3)cc2)cc1)C1CCNCC1 [TCMDC-141450],110%
16,O=C(/C=C/c1ccc(C(F)(F)F)cc1)N1CCC(CCN2CCC(c3c[nH]c4ccccc34)CC2)CC1 [TCMDC-139761],107.6%
17,OC(c1ccc(Cl)cc1)(c1ccc(Cl)cc1)C(c1ccc(Cl)cc1)n1ccnc1 (stereo not drawn) [TCMDC-125069],44.24%
18,O=C(Nc1cccc2ccccc12)N1CCC(NS(=O)(=O)c2cccc(C(F)(F)F)c2)CC1 [TCMDC-139437],-43.48%
19,CS(=O)(=O)c1cccc2sc(N3CCN(C(=O)c4ccc([N+](=O)[O-])o4)CC3)nc12 [TCMDC-124930],105%
20,O=C(Nc1cc(C(F)(F)F)cc(C(F)(F)F)c1)c1cccc([N+](=O)[O-])c1 [TCMDC-123503],-13.95%
21,O=C(/C=C/c1ccc(Cl)c(Cl)c1)N1CCN(C(=O)Nc2ccc(F)c(Cl)c2)CC1 [TCMDC-135942],-48.62%
22,N#CCCn1nc(-c2ccc(Cl)cc2)c2c(c1=O)CCCC2 [TCMDC-123668],-3.378%
23,COc1ccc2ccccc2c1CNCC1CCN(CC2CCCCC2)CC1 [TCMDC-141412],-44.03%
